The text below walks through data of PubChem BioAssay.

What is called inhibition is the drop in the measured response relative to a control, in per cent.

Assay [1] is described as follows: inhibitors of TNFa-induced NFkB p65 translocation, primary screen, imaging, HUVEC, MLSMR starter and 10KST1 sets (AID 438;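 active means inhibition above 20% together with a positive visual image hit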;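 further: compound added about 3h40 before a 20 min TNFalpha stimulation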;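 on inhibition: signal is the nuclear over cytoplasmic p65 intensity ratio per well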). The conditions noted are these: HUVEC TNFa-induced p65 nuclear translocation; cell count: measured here: nuclei count (cytotoxicity indicator), at 2.08 µM; inhibition: at 2 µM, stronger effect = higher value, 0% TNFa-plus-vehicle, 100% no-TNFa wells.
Assay [2] is described as follows: endothelial E-selectin expression blockers – imaging, HUVEC, immunofluorescence, MLSMR starter and 10KST1 sets, primary screen (AID 487;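 active means visually confirmed hit in the image check and inhibition above 20%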;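 on inhibition: signal is fraction of cell area covered by stained E-selectin grains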;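 on nuclei count: 100% = median nuclei count of all wells on the same plate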). The conditions noted are these: HUVEC TNFalpha-induced E-selectin immunofluorescence imaging, at 2 µM; inhibition: stronger effect = higher value; nuclei count: measured here: cell number, toxicity.
A short description of assay [3]: Primary imaging screen for DUSP6 inhibitors that restore phospho-Erk in transfected HeLa cells, chemical complementation (AID 609;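 active means compounds giving at least 50% inhibition in the cell-based MKP-3 phosphatase rescue imaging test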;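 on inhibition: phospho-Erk level distribution per well compared with pooled transfected vehicle control wells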). The following applies: HeLa MKP-3 transfected, phospho-Erk imaging KS statistic, at 10 µM, cells stimulated with TPA for 15 min.
Assay [4] has as its target Dual specificity protein phosphatase 6 (Homo sapiens) (UniProt Q16828). Described as above. The conditions noted are these: HeLa MKP-3 transfected, phospho-Erk imaging KS statistic; at 10 µM; stronger effect = higher value; cells stimulated with TPA for 15 min.
Assay [5] deals with Voltage-gated potassium channel subunit beta-2 (Rattus norvegicus) (UniProt P62483). The experiment in a line: inhibitors of rat Kvbeta2 reductase activity – biochemical, NADPH fluorescence, primary screen (AID 622;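 active means fluorescence slope higher than the sample average by over 3 SD, cut at about -0.22 in these data, passing the limit was not always enough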;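 further: slope of raw intensity against log time taken from 70 to 1610 s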). The conditions noted are these: recombinant KvBeta, 4-cyanobenzaldehyde reduction, at 10 µM, stronger effect = higher value.
Sequence of Voltage-gated potassium channel subunit beta-2 (Rattus norvegicus) (P62483 whole entry, looked up): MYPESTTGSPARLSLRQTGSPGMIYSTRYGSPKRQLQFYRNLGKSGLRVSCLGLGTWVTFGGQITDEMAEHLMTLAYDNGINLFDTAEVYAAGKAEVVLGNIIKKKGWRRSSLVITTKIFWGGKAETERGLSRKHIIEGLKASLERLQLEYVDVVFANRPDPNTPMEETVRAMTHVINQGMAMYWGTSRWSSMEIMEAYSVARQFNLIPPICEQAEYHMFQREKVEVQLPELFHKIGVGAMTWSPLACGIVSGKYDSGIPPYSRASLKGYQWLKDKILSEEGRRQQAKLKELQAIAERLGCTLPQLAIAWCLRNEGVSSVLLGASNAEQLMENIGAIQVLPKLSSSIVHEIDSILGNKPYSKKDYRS
For assay [6] the target is unchanged. The experiment in a line: enhancers of rat Kvbeta2 NADPH turnover – biochemical, NADPH fluorescence, primary screen (AID 623;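 active means NADPH fluorescence slope more negative than the mean of all samples by about 3 SD, 99.7% confidence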;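 further: fluorescence intensity change per second fitted from 20 to 320 s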). The following applies: Recombinant KvBeta, NADPH fluorescence decrease slope, 10 min; at 10 µM; stronger effect = lower value.
The target of assay [7] is Alpha-2C adrenergic receptor (Homo sapiens) (UniProt P18825). The experiment in a line: compounds altering alpha2C-coupled GIRK flux – cell-based, HEK293 alpha2C/GIRK1/2, thallium flux, primary screen (AID 624;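 active means fluorescence slope after compound addition differing from the mean of all screened samples at 99.7% confidence, in either direction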;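 further: slope of fluorescence ratio to pre-addition baseline per second over 15 to 24 s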). The following applies: thallium flux BTC fluorescence, at 10 µM, actives lie on both sides.
Sequence of Alpha-2C adrenergic receptor (Homo sapiens) (P18825 whole entry, looked up): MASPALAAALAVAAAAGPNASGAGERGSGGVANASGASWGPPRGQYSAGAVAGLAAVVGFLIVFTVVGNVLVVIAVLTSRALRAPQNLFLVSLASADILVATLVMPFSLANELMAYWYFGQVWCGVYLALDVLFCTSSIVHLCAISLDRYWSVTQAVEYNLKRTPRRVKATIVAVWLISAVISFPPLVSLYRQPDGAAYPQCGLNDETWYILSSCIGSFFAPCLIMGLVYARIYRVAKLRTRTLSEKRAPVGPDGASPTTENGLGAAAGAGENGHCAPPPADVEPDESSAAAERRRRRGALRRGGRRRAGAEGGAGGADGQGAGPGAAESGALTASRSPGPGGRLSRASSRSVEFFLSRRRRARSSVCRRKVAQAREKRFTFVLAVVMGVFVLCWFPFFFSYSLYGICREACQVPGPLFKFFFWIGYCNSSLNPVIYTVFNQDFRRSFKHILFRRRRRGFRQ
A short description of assay [8]: inhibitors of larval lipid processing in zebrafish, primary screen, whole organism, PED6 fluorescence, gall bladder and intestine (AID 686;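 active means a full or partial loss of lipid-probe fluorescence in the fish gall bladder, intestine or both, judged by eye; inactive means no fluorescence loss, or compound toxic to the fish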;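 further: larvae 5 to 7 days old with five fish per well; signal comes from phospholipase A2 cleavage of quenched PED6 carried via bile; overnight exposure to compound and PED6 before scoring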). The following applies: Zebrafish larvae PED6 lipid processing, fluorescence scoring; screened at 20 µM (by protocol).
Assay [9] can be described thus: loss of swimming-algae plug formation – whole organism, Chlamydomonas reinhardtii, WT vs cilia-less mutant, absorbance, 96-well, primary screen (AID 463189).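 Further: 0% = wild type cc124 cells in DMSO and 100% = ciliumless bld1 mutant cells.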 The conditions noted are these: Chlamydomonas reinhardtii gravitaxis, OD600 absorbance, 2 days; at 10 µM; stronger effect = higher value.
Assay [10] in a line: blockers of RIG-like receptor reporter activation – cell-based, Sendai virus stimulus, luciferase, 10K MLSCN set, TLR/RLR signaling modifier project, primary screen (AID 602276;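 active means inhibition at or above 50% at 10 µM; inactive means inhibition below 50%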;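 further: firefly luciferase from ISG56 promoter only with Renilla not read in this screen; 0% = Sendai virus plus DMSO and 100% = medium plus DMSO without virus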). The following applies: HEK293 RL24 IRF3 luciferase reporter, at 10 µM, stronger effect = higher value. (In a reporter assay the amount or activity of a reporter protein is the signal.)
The nature of assay [11]: TLR3 IRF3 reporter activation blockers – cell-based, poly I:C stimulus, luciferase, 10K MLSCN set, primary screen (AID 602277;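 active means inhibition of the reporter signal at or above 50%; inactive means inhibition below 50%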). The following applies: HEK293-TLR3 RL24 IRF3 luciferase reporter, at 10 µM, stronger effect = higher value.
Assay [12] in a line: reduction of polyQ htt aggregates in cells – imaging, exon1htt(103Q)mCFP cells, high-content imaging, primary screen (AID 483;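 active means visual image review flags a hit and inhibition of aggregation exceeds 20%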;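 further: compound exposure lasted 3 days before fixation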;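 on nuclei count: percent of the per-plate median nuclei count of sample wells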). The conditions noted are these: exon1htt(103Q)mCFP cell line, aggregate imaging, at 2 µM; inhibition of aggregation: stronger effect = higher value; nuclei count: measured here: cell count, toxicity.
Where [13] appears, read: measured here: cell density z-score.
Where [14] appears, read: measured here: nuclear c-Myc green intensity z-score.
The mark [15] stands for this setting: measured here: nuclear pErk red intensity z-score, stronger effect = higher value.

Several values for one entry are separate records, joined by “and”; a condition that tells them apart may be missing. Equal values may be shown once. Activity calls are given as the source filed them.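 How the source made its calls, unless noted: active means inhibition at or above 50% relative to wild type and mutant plate controls; inactive means inhibition below 50%.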

Sequence of Dual specificity protein phosphatase 6 (Homo sapiens) (Q16828 whole entry, looked up): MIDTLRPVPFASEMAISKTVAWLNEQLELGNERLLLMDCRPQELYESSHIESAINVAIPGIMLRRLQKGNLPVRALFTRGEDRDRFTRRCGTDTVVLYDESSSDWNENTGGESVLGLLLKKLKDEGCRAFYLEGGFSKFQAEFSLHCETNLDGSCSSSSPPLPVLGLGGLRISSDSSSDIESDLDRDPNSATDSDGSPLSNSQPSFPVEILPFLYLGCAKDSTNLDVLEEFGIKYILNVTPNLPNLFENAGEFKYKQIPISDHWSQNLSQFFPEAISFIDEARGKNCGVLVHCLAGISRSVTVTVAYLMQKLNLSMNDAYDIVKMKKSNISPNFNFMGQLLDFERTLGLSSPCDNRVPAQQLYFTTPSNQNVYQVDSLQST

With `CC1(C)SC2[C@H](NC(=O)C(NC(=O)N3CCNC3=O)c3ccccc3)C(=O)N2C1C(=O)O` (stereo partly specified), the cell count in [1] amounted to 705. Also, the inhibition is -9.5% (inactive) in [1]; -58.5% (inactive) in [2]; 15.3% (inactive) in assay [4]; 6.16% (inactive) in assay [9]; 3.1% (inactive) in assay [10]; 37.2% (inactive) in [11]. In [2], this molecule registered a nuclei count of 117%. Besides, the z-score is 0.0464 in assay [3] (setting [13]), -0.196 in [3] (setting [14]) and -0.885 in assay [3] (setting [15]). Also, the fluorescence slope in assay [5] was -0.461 (inactive). Besides, in assay [6], the NADPH fluorescence slope is -5.2e-05 (inactive). The slope in [7] is 0.00535 (inactive). For the same molecule, the outcome in [8] was inactive.

In the case of `Cc1nnc(SCC2=C(C(=O)O)N3C(=O)[C@@H](NC(=O)Cn4cnnn4)[C@H]3SC2)s1`, the cell count in [1] stood at 628. The inhibition is -2.9% (inactive) in assay [1]; -103% (inactive) in assay [2]; -6.41% (inactive) in [4]; 9.57% (inactive) and 15.2% (inactive) in [9]; 9.64% (inactive) in assay [10]; 21.6% (inactive) in assay [11]. The nuclei count in [2] was determined as 125%. The values for the z-score in assay [3] (setting [13]), in assay [3] (setting [14]) and in [3] (setting [15]) were -0.857, 0.639 and 1.89, respectively. In assay [5], the fluorescence slope was -0.495 (inactive). For the same molecule, the NADPH fluorescence slope in [6] was -4.7e-05 (inactive). The slope in [7] is 0.00463 (inactive). For the same molecule, in assay [8], the molecule was called inactive.

With `Cc1ccc(N(CC2=NCCN2)c2cccc(O)c2)cc1`, the cell count in [1] was 561 and 534. Besides, the inhibition in [1] is -6.5% (inactive) and 2.1% (inactive); in [2], -44.6% (inactive) and -23.4% (inactive); in assay [4] it was 5.79% (inactive); in assay [9], 4.48% (inactive) and 1.6% (inactive) and -7.32% (inactive); in [10] it was 0.917% (inactive) and -3.85% (inactive); in [11] it was 21.2% (inactive) and 12.9% (inactive). Further, the inhibition of aggregation in assay [12] is -6.5% (inactive) and -10.5% (inactive). For the same molecule, the nuclei count in assay [12] is 106% and 78.7%; in assay [2] it was 136% and 125%. The z-score in assay [3] (setting [13]) was -1.49 and -0.829; in assay [3] (setting [14]), 1.38 and 2.5; in assay [3] (setting [15]), -0.739 and 1.17. In assay [5], the fluorescence slope was -0.452 (inactive) and -0.478 (inactive). The NADPH fluorescence slope in assay [6] is -5.4e-05 (inactive) and -3.9e-05 (inactive). Further, the call in assay [8] was inactive.

In the case of `O=C1C(CCS(=O)c2ccccc2)C(=O)N(c2ccccc2)N1c1ccccc1` (stereo unspecified), the cell count in [1] is 647. Further, the inhibition is 4.4% (inactive) in [1]; -95.5% (inactive) in [2]; 12.4% (inactive) in [4]; -7.13% (inactive) in [9]; 7.23% (inactive) in assay [10]; 25.7% (inactive) in assay [11]. In addition, in assay [2], the nuclei count was determined as 124%. Also, the z-score in assay [3] (setting [13]) was 0.561; in [3] (setting [14]), 0.78; in [3] (setting [15]), -1.11. For the same molecule, in assay [5], the fluorescence slope is -0.436 (inactive). In addition, the NADPH fluorescence slope in assay [6] was -4.2e-05 (inactive). The slope in [7] was 0.00501 (inactive). The outcome in assay [8] was inactive.

With `CCOC(=O)C1=C(C)NC(C)=C(C(=O)OC)C1c1cccc(Cl)c1Cl` (stereo unspecified), in assay [1], the cell count turned out to be 723. In addition, the inhibition is -6.4% (inactive) in assay [1]; -52.9% (inactive) in assay [2]; 25.1% (inactive) in assay [4]; 14.9% (inactive) and 24.6% (inactive) in assay [9]; 3.98% (inactive) in assay [10]; 6.81% (inactive) in assay [11]. This molecule also came in with a nuclei count in assay [2] of 142%. In addition, the z-score in [3] (setting [13]) was 0.529; in assay [3] (setting [14]), -0.8; in assay [3] (setting [15]), 1.2. Also, in assay [5], the fluorescence slope was -0.431 (inactive). Further, in assay [6], the NADPH fluorescence slope was -6.6e-05 (inactive). Also, the slope in assay [7] is 0.00394 (inactive). Moreover, the result in assay [8] was inactive.
